In article PMC5700166:

How the values were obtained:
Assay in all cases: protein-binding microarray (PBM); PBM: ~300 nM protein, 6 mM HEPES pH 7.8, 80 mM KCl, 0.5 mM EDTA, 0.5 mM EGTA, 6% glycerol, 35 ng/ul poly-dIdC, 1% milk, 1 h, room temperature; Ap Aiptasia and Nv Nematostella (sea anemones) / Co Capsaspora / Aq Amphimedon (sponge) / Dm Drosophila / Hu human; RHD is the Rel homology domain; high values mean tight binding
Settings in all cases: dsDNA, one strand shown
GST-Ap-NF-kB RHD = target: T1, GST-Ap-NF-kB RHD (Exaiptasia pallida (Aiptasia), UniProt A0A913YAJ5 2-422)
T1 sequence: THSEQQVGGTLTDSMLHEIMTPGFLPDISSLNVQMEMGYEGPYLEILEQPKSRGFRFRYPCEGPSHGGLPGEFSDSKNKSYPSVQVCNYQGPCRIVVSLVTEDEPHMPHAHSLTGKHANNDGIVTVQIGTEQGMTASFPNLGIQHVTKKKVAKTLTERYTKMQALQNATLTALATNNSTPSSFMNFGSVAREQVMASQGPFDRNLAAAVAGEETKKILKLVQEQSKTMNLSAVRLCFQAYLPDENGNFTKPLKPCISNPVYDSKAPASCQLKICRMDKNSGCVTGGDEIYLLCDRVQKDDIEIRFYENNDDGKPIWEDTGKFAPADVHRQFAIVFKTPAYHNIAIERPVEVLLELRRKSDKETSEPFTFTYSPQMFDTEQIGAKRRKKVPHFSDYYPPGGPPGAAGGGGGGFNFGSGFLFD

[1] = target: T2, GST-Nv-NF-kB (Ser allele) (Nematostella vectensis, UniProt A7UNT2 2-411)
T2 sequence: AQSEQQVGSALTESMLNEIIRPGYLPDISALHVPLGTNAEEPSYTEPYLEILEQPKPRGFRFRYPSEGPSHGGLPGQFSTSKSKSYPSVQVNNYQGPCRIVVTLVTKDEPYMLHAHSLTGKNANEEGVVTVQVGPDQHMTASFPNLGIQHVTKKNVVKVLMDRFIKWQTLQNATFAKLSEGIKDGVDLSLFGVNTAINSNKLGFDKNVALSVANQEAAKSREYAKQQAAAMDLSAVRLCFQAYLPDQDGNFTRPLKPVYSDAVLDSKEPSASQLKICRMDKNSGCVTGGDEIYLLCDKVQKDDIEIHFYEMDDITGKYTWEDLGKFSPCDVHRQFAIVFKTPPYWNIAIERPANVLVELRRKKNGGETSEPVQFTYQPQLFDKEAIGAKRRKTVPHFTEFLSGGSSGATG

GST-Co-NF-kB = target: T3, GST-Co-NF-kB (Capsaspora owczarzaki, UniProt F1ARL5 200-546)
T3 sequence: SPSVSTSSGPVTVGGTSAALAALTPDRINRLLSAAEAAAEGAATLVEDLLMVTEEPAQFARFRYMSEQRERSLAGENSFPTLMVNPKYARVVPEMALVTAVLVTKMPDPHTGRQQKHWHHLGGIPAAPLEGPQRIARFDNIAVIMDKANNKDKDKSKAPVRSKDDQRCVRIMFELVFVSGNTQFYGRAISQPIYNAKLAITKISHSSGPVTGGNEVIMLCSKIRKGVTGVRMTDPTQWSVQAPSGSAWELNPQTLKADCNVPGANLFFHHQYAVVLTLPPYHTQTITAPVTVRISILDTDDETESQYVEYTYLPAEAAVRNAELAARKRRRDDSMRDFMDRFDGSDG

GST-Dm-Relish = target: T4, GST-Dm-Relish (Drosophila melanogaster, UniProt Q94527 99-473)
T4 sequence: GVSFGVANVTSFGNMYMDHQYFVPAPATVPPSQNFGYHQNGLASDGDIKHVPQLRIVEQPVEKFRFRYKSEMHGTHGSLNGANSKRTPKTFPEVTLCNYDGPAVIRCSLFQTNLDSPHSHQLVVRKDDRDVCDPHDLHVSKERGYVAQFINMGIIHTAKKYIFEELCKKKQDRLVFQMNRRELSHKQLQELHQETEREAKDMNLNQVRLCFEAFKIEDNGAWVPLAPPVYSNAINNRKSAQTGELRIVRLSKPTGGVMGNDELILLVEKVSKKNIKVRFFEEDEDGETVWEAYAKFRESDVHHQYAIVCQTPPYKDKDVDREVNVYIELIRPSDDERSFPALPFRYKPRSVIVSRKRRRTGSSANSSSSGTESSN

GST-Aq-NF-kB = target: T5, GST-Aq-NF-kB (Amphimedon queenslandica, UniProt A9Y5G7 2-389)
T5 sequence: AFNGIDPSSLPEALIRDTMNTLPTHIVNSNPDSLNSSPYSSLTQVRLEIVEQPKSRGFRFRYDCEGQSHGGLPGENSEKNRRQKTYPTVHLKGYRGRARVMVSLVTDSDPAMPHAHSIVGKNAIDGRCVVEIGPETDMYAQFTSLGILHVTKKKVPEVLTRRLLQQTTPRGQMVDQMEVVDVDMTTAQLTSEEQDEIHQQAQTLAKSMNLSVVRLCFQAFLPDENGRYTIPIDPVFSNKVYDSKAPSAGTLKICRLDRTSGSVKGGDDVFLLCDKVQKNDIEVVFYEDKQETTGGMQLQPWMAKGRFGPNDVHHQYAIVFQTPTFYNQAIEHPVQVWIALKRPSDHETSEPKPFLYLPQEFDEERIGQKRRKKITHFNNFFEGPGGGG

| Sequence | binding signal (GST-Ap-NF-kB RHD) [z-score] | binding signal [1] [z-score] | binding signal (GST-Co-NF-kB) [z-score] | binding signal (GST-Dm-Relish) [z-score] | binding signal (GST-Aq-NF-kB) [z-score] |
| --- | --- | --- | --- | --- | --- |
| CCGATTAACATCAGGGGGGGATATGATGTTAATCGGGTCTTGATTCGCTTGACGCTGCTG | 6.21 | 5.63 | 5.9 | 4.91 | 5.29 |
| CCGATTAACATCACCCTTGGGAATGATGTTAATCGGGTCTTGATTCGCTTGACGCTGCTG | 1.03 |  | 2.46 |  | 2.01 |
| CCGATTAACATCAAGGGGGGGATTGATGTTAATCGGGTCTTGATTCGCTTGACGCTGCTG | 7.19 |  | 4.35 | 5.64 | 5.59 |
| CCGATTAACATCACCTCCCCCCCTGATGTTAATCGGGTCTTGATTCGCTTGACGCTGCTG | 4.48 |  | 3.77 | 4.13 | 3.93 |
| CCGATTAACATCAGGGGGGGAGATGATGTTAATCGGGTCTTGATTCGCTTGACGCTGCTG | 5.6 |  | 8.63 | 3.66 | 4.59 |
| CCGATTAACATCAATCCCCCCCCTGATGTTAATCGGGTCTTGATTCGCTTGACGCTGCTG | 7.49 |  | 7.2 | 6.09 | 5.2 |
| CCGATTAACATCACTCCCCCCCCTGATGTTAATCGGGTCTTGATTCGCTTGACGCTGCTG | 5.73 |  | 6.72 | 4.43 | 4.65 |
| CCGATTAACATCACCCCCCCTGATGATGTTAATCGGGTCTTGATTCGCTTGACGCTGCTG | 4.83 | 3.09 | 5.83 | 4.63 | 4.51 |
| CCGATTAACATCAAGGGGGGGAATGATGTTAATCGGGTCTTGATTCGCTTGACGCTGCTG | 6.62 |  | 8.37 | 4.96 | 5.81 |
| CCGATTAACATCACGGGGGGGGCTGATGTTAATCGGGTCTTGATTCGCTTGACGCTGCTG | 4.19 |  | 5.11 | 4.98 | 4.34 |
| CCGATTAACATCATAAGGGGTGTTGATGTTAATCGGGTCTTGATTCGCTTGACGCTGCTG | 2.3 |  | 1.09 |  | 1.91 |
| CCGATTAACATCAATACCCCCCCTGATGTTAATCGGGTCTTGATTCGCTTGACGCTGCTG | 6.7 |  | 6.7 | 5.66 | 4.66 |
| CCGATTAACATCAAGGGGGGAGGTGATGTTAATCGGGTCTTGATTCGCTTGACGCTGCTG | 4.12 | 4.04 | 5.65 | 3.23 | 4.07 |
| CCGATTAACATCATAGTGAGGGGTGATGTTAATCGGGTCTTGATTCGCTTGACGCTGCTG | 2.05 |  | 1.74 |  | 1.09 |
| CCGATTAACATCACCCCAACCCCTGATGTTAATCGGGTCTTGATTCGCTTGACGCTGCTG | 2.55 |  | 3.44 | 2.69 | 2.27 |
| CCGATTAACATCAAGGTGTTCCCTGATGTTAATCGGGTCTTGATTCGCTTGACGCTGCTG | 1.65 |  | 2.38 | 4.31 | 2.49 |
| CCGATTAACATCAAGCCCCCCCTTGATGTTAATCGGGTCTTGATTCGCTTGACGCTGCTG | 4.63 | 4.35 | 3.04 | 4.77 | 4.92 |
| CCGATTAACATCACGGGGGGGGATGATGTTAATCGGGTCTTGATTCGCTTGACGCTGCTG | 6.27 | 5.38 | 7.62 | 5.35 | 5.29 |
| CCGATTAACATCAAGGGGGGGAGTGATGTTAATCGGGTCTTGATTCGCTTGACGCTGCTG | 4.51 |  | 7.82 | 3.56 | 4.43 |
| CCGATTAACATCACGGTACGGGGTGATGTTAATCGGGTCTTGATTCGCTTGACGCTGCTG | 2.02 |  | 2.2 | 1.48 | 1.51 |
| CCGATTAACATCAGGACACCCCATGATGTTAATCGGGTCTTGATTCGCTTGACGCTGCTG | 1.22 |  | 1.49 | 1.93 | 1.61 |
| CCGATTAACATCAGGGCTTCCCATGATGTTAATCGGGTCTTGATTCGCTTGACGCTGCTG | 1.44 |  | 1.01 | 8.36 | 3.5 |
| CCGATTAACATCAGTCCCCCCCATGATGTTAATCGGGTCTTGATTCGCTTGACGCTGCTG | 5.83 | 3.57 | 6.28 | 4.23 | 4.7 |
| CCGATTAACATCACACCCCAACATGATGTTAATCGGGTCTTGATTCGCTTGACGCTGCTG | 1.38 |  | 2.16 |  | 1.02 |
| CCGATTAACATCACTCCCCCCCATGATGTTAATCGGGTCTTGATTCGCTTGACGCTGCTG | 5.11 | 3.12 | 6.71 | 3.23 | 4.01 |
| CCGATTAACATCACTTCCCCCCCTGATGTTAATCGGGTCTTGATTCGCTTGACGCTGCTG | 5.69 | 5.01 | 8 | 4.33 | 4.94 |
| CCGATTAACATCAACCCCCCCCGTGATGTTAATCGGGTCTTGATTCGCTTGACGCTGCTG | 5.8 | 2.64 | 6.25 | 6.51 | 4.08 |
